Hit rate of the full screen: of about 290,000 compounds, about 3,500 (1.2%) were called active. The entries come from a sample that favours actives as a whole. Unmarked numbers belong to inactive results.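 The calls were made as follows: active = inhibition above the campaign mean inhibition over all tested compounds plus 3 SD (cut at about 28% in these data); inactive = the rest.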
What follows are compounds tested on M18 aspartyl aminopeptidase (Plasmodium falciparum 3D7) (assay: inhibition of P. falciparum M18 aminopeptidase – biochemical, QFRET, recombinant enzyme, primary screen (AID 1822;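 also: 0% = plate median of test compound wells and 100% = 2 mM ZnCl2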)). Details: recombinant PfM18AAP, H-Glu-NHMec fluorogenic cleavage; at 7.35 µM; hits give high values.
In the case of `Cc1ccc(C)c(NC(=O)NNC(=O)c2ccc3ccccc3c2O)c1`, the inhibition was 41% (active). `COc1ccc(C(=O)Nc2c(N)nc(SCC(=O)Nc3ccc(C(C)=O)cc3)[nH]c2=O)cc1` gave an inhibition of 7.68%. With `COc1cc(NC(=O)C2=CC(c3ccc(C)cc3)=NS(=O)(=O)N2C)cc(OC)c1OC` the inhibition was 13.1%. In the case of `O=C(Cc1ccccc1)Nc1ccc(NC(=O)c2cccnc2)cc1`, the inhibition was -1.2%. In the case of `COc1cc(/C=N/NC(=S)Nc2cccnc2)cc(OC)c1O`, the inhibition was 44.8% (active). For `Oc1ccc(N=Cc2c(O)ccc3ccccc23)cc1`, the inhibition was 28.4% (active). Compound `O=c1oc2ccccc2cc1-c1cn(-c2ccccc2)c(=S)[nH]1` has an inhibition of 11.4%. In the case of `S=C(c1ccc(-c2ccccc2)o1)N1CCCCC1`, the inhibition was 30.8% (active). `COc1cc(C2/C(=C(\O)c3ccc4c(c3)CC(C)O4)C(=O)C(=O)N2Cc2ccco2)ccc1O` (configuration not stated) was tested, and the inhibition was 45.6% (active). With `COc1cccc(C(=O)Nc2nnc(S(=O)(=O)N3CCOCC3)s2)c1` the inhibition was 1.13%. With `Oc1ccc(N2CCN(C(=S)NCc3ccccc3)CC2)cc1` the inhibition was 36.6% (active). `CCOc1ccccc1NC(=O)NC1CCCCCCC1` gave an inhibition of -2.13%. `Cc1ccc(-c2cc(C(=O)NCc3cn(C)nc3C)c3cc(Br)ccc3n2)cc1` was tested, and the inhibition was 0.33%. With `COc1ccc(NC(=S)N2CCCC(CO)C2)c(OC)c1` (configuration not stated) the inhibition was 1.11%. `CN(C)/C=C1/C(=O)Nc2ccccc21` gave an inhibition of 7.19%. In the case of `CCCOc1ccc(C2NC(=O)NC(c3ccccc3)=C2C(C)=O)cc1OCC` (configuration not stated), the inhibition was -0.97%. With `Cc1cnc(NC(=O)CSc2nnc(C)s2)s1` the inhibition was -8.35%. `COc1cc(Nc2nc3ccc(Cl)cc3n3cnnc23)cc(OC)c1OC` was tested, and the inhibition was -5.42%. `CC(=O)Oc1ccccc1C(=O)Nc1ncc([N+](=O)[O-])s1` was tested, and the inhibition was 35.7% (active). `Cc1ccc(/C=N/NC(=S)Nc2cccc(S(=O)(=O)N(C)C)c2)o1` gave an inhibition of 9.59%. `COC(=O)c1c(C)oc2ccc(N(C(=O)Oc3ccccc3)S(=O)(=O)c3ccccc3)cc12` was tested, and the inhibition was -12.4%. Work on `Cc1cc(NS(=O)(=O)c2ccc(NC(=O)C(C)Oc3cccc(C)c3C)cc2)nc(C)n1` (configuration not stated) yielded an inhibition of 1.85%. With `Cc1ccnc(-n2sc3ccccc3c2=O)n1` the inhibition was 42% (active). `Cc1cc(NC(=O)CCC(=O)N(CC(=O)NCC2CCCO2)c2ccccc2)no1` (configuration not stated) gave an inhibition of -2.56%. For `CC(=O)Nc1ccc(NC(=O)[C@@H](NC(=O)c2cccc(C)c2)C(C)C)cc1`, the inhibition was -0.5%. `COc1ccc(Nc2cc(Sc3ccc(OC)cc3)ncn2)cc1` was tested, and the inhibition was 2.95%. Compound `O=C(CN1CCCC1)Nc1sc2c(c1C(=O)Nc1ccccc1)CCCC2` has an inhibition of 7.15%. Work on `COc1ccc(NC(=O)CN(C)C(=O)CNC(=O)C2CCCCC2)cc1` yielded an inhibition of 5.81%. For `O=C(Oc1ccc(Br)cc1C(=S)N1CCOCC1)c1cccc([N+](=O)[O-])c1`, the inhibition was 36.5% (active). For `COc1cccc(/C=N/Nc2ncc(C(F)(F)F)cc2Cl)c1O`, the inhibition was 12.8%. With `Cc1nc2sc(C(c3ccco3)N3CCC4(CC3)OCCO4)c(O)n2n1` (configuration not stated) the inhibition was 0.84%. `COc1cc(/C=N/Nc2nn3cnnc3c3ccccc23)cc(OC)c1OC` was tested, and the inhibition was 43.6% (active). `C=CCSc1nc2c(c(=O)[nH]c(=O)n2C)n1Cc1ccccc1` showed an inhibition of -7.79%. `O=C(CCN1C(=O)/C(=C/c2cccs2)SC1=S)NNC(=O)c1cccc(O)c1` gave an inhibition of -2.41%. With `O=c1[nH]n(-c2ccc([N+](=O)[O-])cc2)c(=O)c2ccccc12` the inhibition was 34.9% (active). Compound `Cc1cc(OCc2cc(C(=O)NCc3cc(C(C)C)no3)no2)cc(C)c1Cl` has an inhibition of -17.4%. `CC(=O)c1cnc(Nc2nc(C)c3cc(C)ccc3n2)nc1C` gave an inhibition of 1.6%. In the case of `Cc1nc([N+](=O)[O-])nn1C12CC3CC(CC(Br)(C3)C1)C2`, the inhibition was 13.9%. Work on `ONC(=Nc1ccc(Cl)cc1)c1ccccc1Cl` yielded an inhibition of 18.2%. `CC1CCN(C(=O)c2ccc(CSc3ccc(Cl)cc3)cc2)CC1` was tested, and the inhibition was -3.98%. Work on `O=C(Nc1ccc(F)cc1)C1CCCN(S(=O)(=O)c2ccc(-n3cnnn3)cc2)C1` (configuration not stated) yielded an inhibition of -11.3%. Compound `O=C(CCN1c2ccccc2Sc2ccccc21)Nc1ccccc1` has an inhibition of 6.09%. With `CC(C)(C)c1ccc(C(=O)N2CCC(C(=O)N3CCCCC3)CC2)cc1` the inhibition was -4.18%. `O=C(CO/N=C/c1ccccc1OC(F)F)NC1CCCC1` was tested, and the inhibition was 3.38%. With `Cc1cccc(C(=O)NNC(=O)CSc2nnc(C(C)C)n2C)c1` the inhibition was -1.87%. In the case of `O=C(Nc1ccccc1Cl)Nn1cnnc1`, the inhibition was 77.6% (active). For `Nn1cnnc1N/N=C/c1cc([N+](=O)[O-])c(Cl)cc1Cl`, the inhibition was 30% (active). In the case of `O=C(NC(=S)Nc1ccc(Cl)c(C(=O)O)c1)c1cncc(Br)c1`, the inhibition was 15.9%. `CCOc1cc(/C=N/NC(=O)CN2CCCCC2)ccc1O` was tested, and the inhibition was -2.78%. Compound `CCOc1ccc(C(=O)Nc2ccc(S(=O)(=O)NCC3CCCO3)cc2)cc1OCC` (configuration not stated) has an inhibition of -11.8%. For `O=c1nc(N/N=C/c2ccco2)cn[nH]1`, the inhibition was 52.8% (active). In the case of `COc1ccccc1/C=N\Nc1cc(C)nc(-n2nc(C)cc2C)n1`, the inhibition was 4.17%. `Cc1[nH]c(C)c(S(=O)(=O)N2CCC(C)CC2)c1C(=O)N1CCCC1` was tested, and the inhibition was -4.62%. `Oc1ccc(C2Nc3cccc4cccc(c34)N2)cc1` was tested, and the inhibition was 31.7% (active). For `CC(C)c1ccc(NC(=S)NNc2ccc(Cl)c(C(=O)O)c2)cc1`, the inhibition was 39.9% (active). `Cc1ccc(OCC(=O)Nc2nnc(-c3ccco3)s2)cc1` showed an inhibition of -1.67%. `C/C(=C\C(=O)c1cccnc1)Nc1ccc(C)c(C)c1` was tested, and the inhibition was 1.47%. `COc1ccc(CCNC(=O)CCNS(=O)(=O)c2cc(Br)cnc2N)cc1OC` showed an inhibition of -9.76%. Work on `CN(C)S(=O)(=O)c1cccc(NC(=S)NCc2ccc3c(c2)OCO3)c1` yielded an inhibition of -10.4%. Compound `CCC(c1nnnn1C(C)(C)C)N(Cc1cc2cccc(C)c2n2nnnc12)C1CCCC1` (configuration not stated) has an inhibition of -1.66%. Work on `CC(=O)Oc1ccc(N(C(C)=O)S(=O)(=O)c2ccc3ccccc3c2)cc1Br` yielded an inhibition of -1.42%. Compound `CCn1cc(CCC(=O)NCc2ccc(F)cc2)c2ccccc21` has an inhibition of -10.5%. In the case of `O=C(CN1CCN(c2ccccc2)CC1)Nc1ccc(F)cc1`, the inhibition was -1.61%. With `COc1cccc2cc(-c3cc(=O)oc4cc(C)c(O)cc34)oc12` the inhibition was 41.3% (active). `CCOc1ccc(/C=N/NC(=O)CSc2ccccn2)cc1O` gave an inhibition of -7.37%. `Cc1cc(N/N=C/c2ccccc2F)c2ccccc2n1` showed an inhibition of 3.64%. Work on `COC(=O)NNC1=CC(=O)CC(C)(C)C1` yielded an inhibition of 9.27%. `CCOC(=O)[C@@H]1[C@H]2COc3cc(OC)ccc3[C@@H]2N2C(=O)N(c3cccc(C)c3)C(=O)[C@@]12C` was tested, and the inhibition was -13.2%. `Cc1nc2ccccc2c(=O)n1Cc1ccc([N+](=O)[O-])cc1` showed an inhibition of -5.86%. `O=C(CSC1=Nc2ccccc2C2=NC(CC(=O)NCc3ccco3)C(=O)N12)NCc1ccco1` (configuration not stated) gave an inhibition of 7.17%. In the case of `C=CCC1(CC=C)CCCN1C(=O)c1cc(COc2ccc(-n3cncn3)cc2)on1`, the inhibition was -14.1%. Work on `CCOc1ccc(S(=O)(=O)NCc2ccc3c(c2)OCO3)cc1C` yielded an inhibition of -10.2%. `CCN(CC)CCCNC(=O)c1cc2c(=O)[nH]c3ccc(C)cc3c2s1` showed an inhibition of 0.43%. For `COC(=O)c1cc(NS(=O)(=O)c2ccc3c(c2)c(=O)n(C)c(=O)n3C)cc(C(=O)OC)c1`, the inhibition was 7.75%. `O=C(CSc1ncn[nH]1)Nc1ccnc2ccccc12` was tested, and the inhibition was 71.8% (active). With `Cc1cc(C)c(S(=O)(=O)Nc2c(C)n(C)n(-c3ccccc3)c2=O)cc1[N+](=O)[O-]` the inhibition was 1.79%. `CCOC(=O)N1CCN(S(=O)(=O)c2ccc(Br)cc2)CC1` gave an inhibition of -5.88%. `Cc1ccc(OCC(=O)Nc2ccc(NC(=O)c3cccs3)cc2)c(C)c1` showed an inhibition of 2.4%. Work on `Cc1nc2sc(C(=O)c3ccccc3)c(N)c2c2c1CCCC2` yielded an inhibition of 1.45%. `CCOc1ccc(C(=O)Nc2cccc(SC)c2)cc1` showed an inhibition of -1.4%. `CCOc1ccc(OCC)c(NC(=O)CCS(=O)(=O)c2ccc(C)cc2)c1` gave an inhibition of -4.08%. Work on `CCOc1ccccc1N1CCN(C(=S)Nc2ccc(S(N)(=O)=O)cc2)CC1` yielded an inhibition of 9.49%. With `O=C(O)c1cccc(N2C(=O)Nc3ccccc3N2O)c1` the inhibition was -0.41%. With `Cc1onc(C(=O)Nc2ccc3c(c2)OCO3)c1[N+](=O)[O-]` the inhibition was -1.41%. `O=c1[nH]c(NCCO)nnc1Cc1ccc(Cl)cc1` gave an inhibition of 5.33%. For `Cc1cc(F)ccc1NC(=S)NCCc1ccccc1`, the inhibition was -8.4%. With `CCOC(=O)c1c(C)[nH]c(C)c1S(=O)(=O)NCCCc1ccco1` the inhibition was -16.1%. `Cc1ccc(C)c(NC(=O)CSc2nc3c(oc4ccccc43)c(=O)n2-c2ccccc2)c1` was tested, and the inhibition was 2.4%. For `Oc1c(Cl)cc(Cl)cc1/C=N/c1ncn[nH]1`, the inhibition was 45.4% (active). In the case of `Cc1nc(N=C(N)N)nc2c(C)cccc12`, the inhibition was 3.01%. Compound `Oc1ccc(Cl)cc1/C=N/c1nc2ccccc2[nH]1` has an inhibition of 0.82%. `Cc1ccnc(SCC(N)=O)n1` gave an inhibition of 3.17%. For `CC(C)CNC(=O)C(=O)NCC(c1ccc2c(c1)OCO2)N1CCOCC1` (configuration not stated), the inhibition was -5.45%. With `OC(c1ccc(Cl)cc1)C(CN1CCOCC1)c1ccccc1` (configuration not stated) the inhibition was 1.27%. `CC(C)(C)C(=O)NNC(=O)c1ccc(Oc2cc(Cl)cc(Cl)c2)o1` gave an inhibition of 7.33%. `N#Cc1ccc(C(c2nnnn2CCc2ccccc2)N2CCCCCC2)cc1` (configuration not stated) showed an inhibition of -9.05%. In the case of `Nc1ccc2nc3c(=O)[nH]c(=S)[nH]c3nc2c1`, the inhibition was 28.9% (active).
